HCMV inh = inhibitors of human cytomegalovirus; HFF cells, HCMV-luciferase reporter, 72 h; stronger effect = lower value; activity change, negative = inhibition, % at 57.5 µM; 410,000 compounds, 4.5% hits; in the data active = activity change below about -60%; inconclusive = no clear call, values can overlap the other calls; inactive = above about -39%
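Steps: HFFs plated, 16 h 37C; compounds added; HCMV-luciferase added to MOI 1 PFU/cell; 72 h 37C; OneGlo reagent, 5 min room temperature; luminescence read, normalized to controls.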
Sm TGR inh = inhibitors of Schistosoma mansoni thioredoxin glutathione reductase; 360,000 compounds, 3% hits; Q962Y6; purified TGR, DTNB reduction, TNB absorbance 405 nm; Potency, µM (highest dose often 114 µM), hits mostly inhibitors; note: nearly all actives have a fitted effect of over 60% in size
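First, TGR (20 nM dispensed) and NADPH were mixed with compound. Second, a 15 min room-temperature incubation followed. Third, further NADPH and then DTNB were added to start the reaction. Finally, TNB absorbance was monitored kinetically.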
Giardia FBPA inh = inhibitors of Giardia lamblia fructose-1,6-bisphosphate aldolase; A8B2U2; purified Giardia FBPA; Potency, µM (top dose mostly 59.6 µM), usual class: inhibitors; 290,000 compounds, 0.71% hits; AID 2451; note: nearly all actives have a fitted effect of over 55% in size
Target sequence (A8B2U2 whole entry, looked up): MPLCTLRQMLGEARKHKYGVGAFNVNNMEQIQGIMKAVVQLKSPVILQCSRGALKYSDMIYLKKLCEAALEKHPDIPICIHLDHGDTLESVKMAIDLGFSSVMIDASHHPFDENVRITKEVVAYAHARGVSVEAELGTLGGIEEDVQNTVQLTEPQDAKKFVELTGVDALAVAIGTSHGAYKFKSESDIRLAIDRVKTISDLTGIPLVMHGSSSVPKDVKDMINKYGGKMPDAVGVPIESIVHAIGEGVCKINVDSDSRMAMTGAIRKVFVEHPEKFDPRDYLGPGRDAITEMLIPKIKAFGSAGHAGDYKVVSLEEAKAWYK
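40 nM FBPA preincubated 10 min at RT with compound (up to 57.5 uM final), then substrate plus GAPDH/TPI/NAD/arsenate coupling and diaphorase/resazurin added. Fluorescence read after 20 min at RT, 525/598 nm.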
Pf growth 48h = P. falciparum growth inhibition at 48 hours (one generation); Potency, µM (doses to about 28.7 µM), usual class: inhibitors; P. falciparum luciferase growth in erythrocytes, 48 h; 310,000 compounds, 5.9% hits
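Cell-based growth assay: transgenic P. falciparum expressing firefly luciferase, cultured in red cells within RPMI 1640 containing 0.5% w/v Albumax, 24 mM bicarbonate and gentamycin. A drop in luciferase activity indicates inhibition.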
Pf growth 96h = inhibits malaria parasite growth, 96 h | P. falciparum luciferase reporter growth, 96 h | Potency, µM (series often up to 28.7 µM), hits mostly inhibitors | 320,000 compounds, 6.9% hits
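Cell-based qHTS: luciferase-tagged P. falciparum in erythrocytes (2% hematocrit, 0.05% parasitemia final) incubated with compounds for 96 hours, 37 C, 5% CO2; luciferase detection reagent then added and luminescence measured.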
Hits are given with their value; . = inactive; ? = inconclusive; / = no result given; [ ] = remark or other dose. Sampled rows, rich in hits. Any-hit rate of the full collection: about 14%. Unless noted, calls come from the whole dose curve; as a rule, active = well fitted curve in the direction sought with a large enough effect; inconclusive = small, poorly fitted or top-dose-only effect, or another doubt; inactive = no such curve, though single readings can be large; an effect the other way counts as inactive or inconclusive.

SMILES	HCMV inh	Sm TGR inh	Giardia FBPA inh	Pf growth 48h	Pf growth 96h
CCN(CC)C(=O)CSc1nnc(CCCCCNC(=O)OC(C)(C)C)o1	.	.	.	?	10.4µM
COc1ccc(-n2cc(CN3CCCC3)c(-c3cccc(F)c3)n2)cc1	?	.	.	?	.
COc1ccc(/C=C2\SC(=O)N(CCCC(=O)Nc3ccc(C(=O)O)cc3)C2=O)cc1OC	?	.	/	.	.
COc1cccc(OC)c1C(=O)Nc1ccccc1C(=O)N1CCCCCC1	.	.	.	.	.
CC1CCCCN1C(=O)CSc1nnc(-c2ccco2)n1C (centres undefined)	.	.	/	.	.
NC(=O)c1ccccc1NC(=O)c1ccoc1	.	.	/	.	.
CCOc1cc(/C=C2/C(=O)ON=C2C)cc(Br)c1O	.	.	.	.[0.00184 µM]	.
Cc1nc(NC(=O)C(C)(C)C)sc1C(=O)Cn1cc(-c2ccc(C(C)(C)C)cc2)nn1	.	/	/	/	/
CCSc1sccc1C1C(C#N)=C(N)N(c2cccnc2)C2=C1C(=O)CCC2 (centres undefined)	.	.	?	11.7µM	.
Cc1cc(C)cc(NS(=O)(=O)c2c(C)[nH]c(=O)[nH]c2=O)c1	.	.	.	.	2.1µM
CC1(C)CCCC2(C)C(OCCO)=CC(=O)C=C12 (centres undefined)	.	/	/	/	/
COc1ccccc1CNC(=O)c1cccnc1	.	.	.	.	11.7µM
O=C(Nc1ccc(N2CCOCC2)cc1)c1ccc2nc(-c3ccco3)c(-c3ccco3)nc2c1	.	?	.	.	?
O=C(O)c1ccccc1N/N=C/c1cc(Br)cc(Br)c1O	.	.	.	.	.
CC(OC(=O)Cn1cnc2c1c(=O)n(C)c(=O)n2C)C(=O)NC(C)c1ccc(Cl)cc1Cl (centres undefined)	.	.	/	?	.
CCCSc1cc(NCCOC(C)=O)c([N+](=O)[O-])c2nonc12	.	.	?	.	?
S=C(Sc1ccc(Cl)cc1)Sc1ccc(Cl)cc1	/	2µM	.	6.6µM	?
Cc1ccc2[nH]c(=O)c(CN(CCCN3CCOCC3)C(=O)NC3CCCCC3)cc2c1	.	100µM	.	?	/
OC1CCCCC1	.	.	/	.	.
CC(=O)c1ccc(N2CCN(S(=O)(=O)c3cc(-c4cc(C)no4)ccc3C(C)C)CC2)cc1	?	.	.	10µM	?
COCCn1c(=O)c(-c2ccc(F)cc2)nc2cnc(Nc3cccc(OC)c3)nc21	/	/	.	/	/
COc1ccccc1C(OC(=O)c1ccco1)C(=O)NCc1ccc(F)cc1 (centres undefined)	.	.	.	.	.
CCOc1ccc(NC(=O)Cn2c(=O)n(CCCCC(=O)NCc3ccc4c(c3)OCO4)c(=O)c3ccccc32)cc1	-76.4	.	/	/	/
CCc1c(C)nc2ncnn2c1N1CCC(C(=O)Nc2ccccc2)CC1	.	.	.	?	.
Cc1ccc(S(=O)(=O)Cc2ccc(C(=O)N3CCC4(CC3)OCCO4)o2)cc1	.	22µM	.	.	/
SMILES	HCMV inh	Sm TGR inh	Giardia FBPA inh	Pf growth 48h	Pf growth 96h
CC(NC(=O)C=Cc1ccco1)C(=O)NC(Cc1ccccc1)C(N)=O (centres undefined)	.	/	/	/	/
CN(CCOc1ccc(Cl)cc1)C(=O)Cc1ccc(S(=O)(=O)N2CCOCC2)s1	.	.	/	?	?
Cc1ccc(CN2C(=O)c3ccccc3Sc3ccc(C(=O)NCc4ccco4)cc32)cc1	-66	.	/	/	/
Cc1c(Br)c([N+](=O)[O-])nn1CCCC(=O)N1CCN(c2ccccc2)CC1	.	.	.	?	?
CN1CCN(C(=O)CSc2nc(-c3cccs3)cc(-c3cccs3)c2C#N)CC1	/	.	.	?	2.1µM
O=C(COc1coc(CN2CCc3ccccc3C2)cc1=O)Nc1ccc(Cl)cc1	.	.	/	?	.
CCOC(=O)c1ccc(NC(=O)NC2=NCCS2)cc1	.	/	/	/	/
O=C(CSc1nc2ccccc2c(=O)[nH]1)Nc1ccc(Br)cc1	.	.	/	.	.
C[C@]12CCC(=O)C=C1C=C[C@@H]1[C@@H]2CC[C@@]2(C)[C@H]1CC[C@@]21CCC(=O)O1	?	.	.	.	.
Cc1nc2ccccc2c2oc(C(=O)NCCN3CCN(C)CC3)cc12	-69.8	.	.	/	.
COc1ccccc1-c1cn[nH]c1-c1ccc(OCc2ccc(F)cc2)cc1O	.	.	.	13µM	10µM
Cc1cc(N2CCN(C)CC2)nc2ccc(NC(=S)N3CCN(c4ccccn4)CC3)cc12	.	.	.	.	9.3µM
CC[C@@H]1OC(=O)[C@H](C)[C@H](O[C@@H]2C[C@](C)(OC)[C@H](O)[C@H](C)O2)[C@H](C)[C@H](O[C@@H]2O[C@@H](C)C[C@@H](N(C)C)[C@@H]2O)[C@](C)(O)C[C@H](C)C(=O)[C@H](C)[C@H](O)[C@]1(C)O	/	/	.	/	/
COC(=O)C1C(c2ccc(C)cc2)CC2CCC1N2C (centres undefined)	.	/	/	/	/
COc1cccc(-c2cc(NCc3cnc(C)cn3)ncn2)c1	/	/	.	/	/
C=CCC(Nc1ccccc1)C12C=CC(O1)C(C(=O)OC)=C2C(=O)OC (centres undefined)	.	6.3µM	.	?	.
COc1cc(C)c(CNc2ccc(OC)c(OC)c2)cc1C	/	?	?	9.28µM	/
Cc1ccc(COC(=O)c2cc(S(=O)(=O)N3CCOCC3)ccc2C)cc1	.	.	/	9.3µM	13µM
O=C(CCS(=O)(=O)c1ccccc1)Nc1nncs1	.	20µM	.	?	.
CCCCNc1nc(-c2ccccc2)nc(-n2ccnc2)n1	.	.	.	/	.
CSCCC(NC(=O)c1ccco1)c1nc2ccccc2[nH]1 (centres undefined)	.	.	/	.	.
O=C(c1sc2ccccc2c1Cl)N1CCN(CCc2ccccn2)CC1	?	.	.	?	.
N#C/C(=C\c1c(N2CCN(Cc3ccccc3)CC2)nc2ccccn2c1=O)S(=O)(=O)c1ccccc1	.	.	/	?	?
CCCn1cc(S(=O)(=O)c2ccccc2)c(=O)c2cc(F)c(N3CCN(C)CC3)cc21	.	.	.	.	.
CSc1nc(C2CC2)cc(-c2cccs2)c1C#N	-102	.	.	.	?
SMILES	HCMV inh	Sm TGR inh	Giardia FBPA inh	Pf growth 48h	Pf growth 96h
O=C(NCc1ccccc1F)C(c1ccccc1)c1ccccc1	.	.	.	.	.
COc1ccc(C(=O)/C(C#N)=N/Nc2cccc([N+](=O)[O-])c2)cc1	-98.3	/	.	.	.
CC(C)(C)OC(=O)CNC(=O)c1[nH]cnc1C(=O)NC1CCN(C(=O)OC(C)(C)C)CC1	.	.	.	?	?
COc1ccc(CN(C)CCc2ccccn2)cc1OC	.	.	6.3µM	.	?
CCCCC1=CC2=C(OC(C)=O)C(=O)C(C)(OC(=O)CCC(=O)OC)C(=O)C2=CO1 (centres undefined)	/	/	.	/	/
CCCCN(C)C(=O)c1sc(=O)n(Cc2ccccc2F)c1C	.	/	/	/	/
Brc1ccc(-c2ccc(CNCCSc3nnnn3-c3ccccc3)o2)cc1	.	17.8µM	/	/	/
CC1CCN(C(CC(=O)c2ccccc2)C(=O)c2ccccc2)CC1 (centres undefined)	-86.0	/	/	/	/
CCOC(=O)c1c(Nc2ccc(O)cc2)nnc(-c2ccccc2)c1-c1ccccc1	.	45µM	/	/	/
CC(C)Oc1cccc(C(=O)NC(=S)Nc2ccc(N3CCN(C)CC3)cc2)c1	.	45µM	.	13µM	12µM
COc1ccc(-c2nc3c(-c4ccc(Cl)cc4)cnn3cc2C)cc1F	-76	.	.	?	?
COc1ccc(NC(=O)Cc2coc3cc(C)c(C(C)C)cc23)cc1S(=O)(=O)N1CCOCC1	-67	.	.	?	?

Compound activity (PubChem BioAssay)
